Data taken from PubChem BioAssay.
For some assays here: Potency and affinity values are given separately. Activity calls are given as the source filed them. Unless noted, no rule for the calls is given here.

Experiments:
[1] = antimalarial activity against Dd2 strain (AID 2302;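 active = growth inhibition above 50% at the single 2 µM test dose, taken to imply half-maximal potency below 2 µM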;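 also: 0% = DMSO untreated growth and 100% = chloroquine plus artemisinin killed control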); details: P. falciparum Dd2 in RBCs, LDH growth readout, 72 h; at 2 µM; stronger effect = higher value
[2] = human hepatoma cell viability loss – ATP luminescence, cytotoxicity control for P. falciparum antimalarial project, primary screen (AID 2303;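 active = inhibition above 50%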;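 also: 0% = DMSO wells and 100% = digitonin-killed cells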); details: HepG2 viability, 24-48 h, at 10 µM, stronger effect = higher value
[3] = target: L-lactate dehydrogenase (Plasmodium falciparum (isolate CDC / Honduras)) (UniProt Q27743); assay: PfLDH activity inhibition – cell lysate, 3D7 strain, counter-screen for P. falciparum growth inhibition project (AID 2304);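 also: 0% = vehicle and 100% = reference inhibitor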; details: P. falciparum 3D7 crude extract, LDH APAD/NBT absorbance; at 2 µM; stronger effect = higher value
[4] = inhibition of 3D7 malaria parasite growth – strain 3D7 (AID 2306);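 also: 0% = DMSO wells and 100% = chloroquine plus artemisinin control wells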; details: P. falciparum 3D7 erythrocytic growth, LDH absorbance, 72 h; at 2 µM; stronger effect = higher value
[5] = target: Calcium-dependent protein kinase 1 (Plasmodium falciparum (isolate 3D7)) (UniProt P62344); assay: PfCDPK1 kinase inhibitors, biochemical, TCAMS library (AID 1159585; cut-off not given, nearly all actives have IC50 up to about 0.98 µM;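 also: inhibitors leave more ATP so luminescence rises with inhibition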); details: recombinant PfCDPK1, Kinase-Glo ATP depletion luminescence
[6] = target: Plasmodium falciparum protein kinase 6 (PK6, PF3D7_1337100) (UniProt Q8IDW1); assay: PfPK6 kinase inhibitors, biochemical, TCAMS library (AID 1159586); details: recombinant PfPK6, Kinase-Glo ATP depletion luminescence
[7] = target: Protein kinase 7 (PK7), Plasmodium falciparum 3D7 (PF3D7_0213400) (UniProt Q7YTF7); assay: inhibition of Plasmodium PK7 catalytic activity – biochemical, TCAMS antimalarial set, Kinase-Glo luminescence (AID 1159587); details: recombinant PfPK7, Kinase-Glo ATP depletion luminescence
[8] = target: Calcium-dependent protein kinase 4 (Plasmodium falciparum (isolate 3D7)) (UniProt Q8IBS5); assay: PfCDPK4 kinase inhibitors, biochemical, TCAMS library (AID 1159588; cut-off not given, nearly all actives have IC50 up to about 0.91 µM); details: recombinant PfCDPK4, Kinase-Glo ATP depletion luminescence
Calcium-dependent protein kinase 4 (Plasmodium falciparum (isolate 3D7)), sequence (Q8IBS5 whole entry, looked up): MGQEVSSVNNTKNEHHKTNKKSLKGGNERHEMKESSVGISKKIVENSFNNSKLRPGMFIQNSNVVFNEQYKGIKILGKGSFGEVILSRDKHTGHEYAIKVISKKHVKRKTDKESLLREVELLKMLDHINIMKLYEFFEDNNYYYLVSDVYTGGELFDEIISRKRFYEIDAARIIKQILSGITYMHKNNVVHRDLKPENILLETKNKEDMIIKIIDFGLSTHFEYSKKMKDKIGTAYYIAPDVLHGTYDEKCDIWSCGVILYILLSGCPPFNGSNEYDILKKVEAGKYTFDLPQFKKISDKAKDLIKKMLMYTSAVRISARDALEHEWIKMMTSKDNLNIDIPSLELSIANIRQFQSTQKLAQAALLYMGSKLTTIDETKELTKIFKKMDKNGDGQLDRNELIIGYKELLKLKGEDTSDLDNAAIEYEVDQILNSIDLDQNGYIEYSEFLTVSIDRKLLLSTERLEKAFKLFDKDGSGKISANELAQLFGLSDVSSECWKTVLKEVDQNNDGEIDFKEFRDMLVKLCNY

L-lactate dehydrogenase (Plasmodium falciparum (isolate CDC / Honduras)), sequence (Q27743 whole entry, looked up): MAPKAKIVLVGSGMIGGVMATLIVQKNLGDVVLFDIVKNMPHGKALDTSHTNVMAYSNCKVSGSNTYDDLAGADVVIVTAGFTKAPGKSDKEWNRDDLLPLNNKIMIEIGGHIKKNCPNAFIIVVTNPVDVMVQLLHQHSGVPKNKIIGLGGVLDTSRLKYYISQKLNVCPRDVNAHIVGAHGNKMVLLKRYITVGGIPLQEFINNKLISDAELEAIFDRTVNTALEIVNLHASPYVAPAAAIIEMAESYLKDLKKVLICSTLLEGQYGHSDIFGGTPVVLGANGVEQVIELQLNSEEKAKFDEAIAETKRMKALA
Calcium-dependent protein kinase 1 (Plasmodium falciparum (isolate 3D7)), sequence (P62344 whole entry, looked up): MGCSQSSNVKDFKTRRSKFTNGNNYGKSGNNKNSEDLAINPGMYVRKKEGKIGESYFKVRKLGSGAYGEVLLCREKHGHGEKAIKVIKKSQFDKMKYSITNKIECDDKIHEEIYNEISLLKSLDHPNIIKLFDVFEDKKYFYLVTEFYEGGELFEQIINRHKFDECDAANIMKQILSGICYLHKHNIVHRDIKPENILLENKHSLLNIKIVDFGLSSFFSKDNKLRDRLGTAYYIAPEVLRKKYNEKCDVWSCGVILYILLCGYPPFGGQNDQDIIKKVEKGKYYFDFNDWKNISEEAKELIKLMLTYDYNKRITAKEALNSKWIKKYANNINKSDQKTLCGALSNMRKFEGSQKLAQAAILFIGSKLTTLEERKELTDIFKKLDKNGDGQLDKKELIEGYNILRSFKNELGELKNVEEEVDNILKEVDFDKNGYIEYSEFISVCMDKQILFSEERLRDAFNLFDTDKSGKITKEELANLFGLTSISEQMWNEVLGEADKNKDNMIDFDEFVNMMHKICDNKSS
Protein kinase 7 (PK7), Plasmodium falciparum 3D7 (PF3D7_0213400), sequence (Q7YTF7 1-343): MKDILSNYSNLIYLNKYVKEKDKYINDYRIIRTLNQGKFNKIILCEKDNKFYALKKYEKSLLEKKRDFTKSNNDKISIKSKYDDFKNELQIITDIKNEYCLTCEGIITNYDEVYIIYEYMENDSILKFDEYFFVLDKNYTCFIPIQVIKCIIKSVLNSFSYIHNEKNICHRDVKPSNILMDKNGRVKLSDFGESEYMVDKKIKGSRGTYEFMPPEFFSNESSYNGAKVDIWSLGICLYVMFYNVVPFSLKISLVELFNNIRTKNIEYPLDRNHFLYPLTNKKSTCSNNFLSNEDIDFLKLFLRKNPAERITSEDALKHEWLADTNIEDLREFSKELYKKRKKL
Plasmodium falciparum protein kinase 6 (PK6, PF3D7_1337100), sequence (Q8IDW1 1-305): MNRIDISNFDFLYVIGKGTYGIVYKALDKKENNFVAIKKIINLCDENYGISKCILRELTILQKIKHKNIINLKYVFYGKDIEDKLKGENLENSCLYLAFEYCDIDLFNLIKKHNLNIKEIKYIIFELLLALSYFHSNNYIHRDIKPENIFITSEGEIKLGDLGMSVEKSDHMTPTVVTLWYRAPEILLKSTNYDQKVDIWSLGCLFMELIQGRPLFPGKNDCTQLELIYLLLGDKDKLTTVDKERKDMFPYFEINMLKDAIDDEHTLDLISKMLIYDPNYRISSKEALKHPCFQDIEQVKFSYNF

O=[N+]([O-])c1ccc(Oc2ccccc2CNCC2CCN(CC3CCCCC3)CC2)cc1
inactive: growth inhibition [1] 28% | inhibition [2] 40% | inhibition [3] -2% | outcome [5] | outcome [6] | outcome [7] | outcome [8]
active: growth inhibition [4] 89%

O=C(Cc1ccc(-n2cnnn2)cc1)N(Cc1cncn1Cc1cccc(C(F)(F)F)c1)CC1CC1
active: growth inhibition [4] 86%
inactive: growth inhibition [1] -2% | inhibition [2] -12% | inhibition [3] 0% | outcome [5] | outcome [6] | outcome [7] | outcome [8]

CN1CCCc2ccc(NC(=O)Nc3ccc(Cl)c(Cl)c3)cc2C1
active: growth inhibition [4] 89%
inactive: growth inhibition [1] 22% | inhibition [2] -13% | inhibition [3] -2% | outcome [5] | outcome [6] | outcome [7] | outcome [8]

O=S(=O)(NCCN1CCCC1)c1ccc(-c2cccc(CNCCc3cccs3)c2)cc1
active: growth inhibition [4] 95%
inactive: growth inhibition [1] 30% | inhibition [2] 41% | inhibition [3] -1% | outcome [5] | outcome [6] | outcome [7] | outcome [8]

Cc1ccc(C(=O)c2oc3ccc4c(C)cc(=O)oc4c3c2C)cc1
active: growth inhibition [4] 86%
inactive: growth inhibition [1] 48% | inhibition [2] -8% | inhibition [3] 1% | outcome [5] | outcome [6] | outcome [7] | outcome [8]

CN(CC(=O)Nc1ccc(F)cc1)C(=O)c1ccc(-c2ccc(F)cc2)o1
active: growth inhibition [1] 84% | growth inhibition [4] 89%
inactive: inhibition [2] 3% | inhibition [3] -2% | outcome [5] | outcome [6] | outcome [7] | outcome [8]

CC(C)(C)C(=O)Nc1ccccc1Oc1ccc(Cl)cc1
active: growth inhibition [1] 96% | inhibition [2] 54% | growth inhibition [4] 92%
inactive: inhibition [3] 7% | outcome [5] | outcome [6] | outcome [7] | outcome [8]

CCCNC(=O)C1CCN(C(c2ccccc2)c2ccc(Cl)c(Cl)c2)CC1 (stereo not given)
active: growth inhibition [1] 90% | growth inhibition [4] 90%
inactive: inhibition [2] 15% | inhibition [3] 1% | outcome [5] | outcome [6] | outcome [7] | outcome [8]

O=C(CCCC(=O)Nc1ccc(C2=NCCN2)cc1)Nc1ccc(C2=NCCN2)cc1
active: growth inhibition [1] 81% | growth inhibition [4] 91%
inactive: inhibition [2] 3% | inhibition [3] 2% | outcome [5] | outcome [6] | outcome [7] | outcome [8]

COc1ccccc1-c1cccc(Nc2c(Nc3ccc(Cl)cc3)c(=O)c2=O)c1
active: growth inhibition [4] 81%
inactive: growth inhibition [1] 47% | inhibition [2] 20% | inhibition [3] 0% | outcome [5] | outcome [6] | outcome [7] | outcome [8]

CC1(C)N=C(N)N=C(N)N1OCCCOc1cc(Cl)c(Cl)cc1Cl
inactive: inhibition [3] -1% | outcome [5] | outcome [6] | outcome [7] | outcome [8]
active: growth inhibition [1] 95% | inhibition [2] 60% | growth inhibition [4] 95%

Cc1cc2ncc(C(N)=O)c(Nc3ccc(N4CCOCC4)cc3)c2cc1S(C)(=O)=O
inactive: inhibition [2] -10% | inhibition [3] -5% | outcome [5] | outcome [6] | outcome [7] | outcome [8]
active: growth inhibition [1] 96% | growth inhibition [4] 100%

Clc1cc(Nc2ncnc3sc(C#Cc4ncc[nH]4)cc23)ccc1OCc1ccccn1
inactive: growth inhibition [1] 6% | inhibition [2] 10% | inhibition [3] -3% | outcome [5] | outcome [6] | outcome [7] | outcome [8]
active: growth inhibition [4] 101%

Cc1ccnc(-n2c(C)cc(C=C3SC(=Nc4ccccc4)N(Cc4ccco4)C3=O)c2C)c1
inactive: inhibition [2] -5% | inhibition [3] -1% | outcome [5] | outcome [6] | outcome [7] | outcome [8]
active: growth inhibition [1] 98% | growth inhibition [4] 99%

NC(N)=Nc1nc(-c2cccc(NC(=O)NCc3ccc(OC(F)(F)F)cc3)c2)cs1
active: growth inhibition [4] 100%
inactive: growth inhibition [1] 26% | inhibition [2] -3% | inhibition [3] 4% | outcome [5] | outcome [6] | outcome [7] | outcome [8]

CN(C)S(=O)(=O)c1ccc(N2CCN(CCC3(c4cccc(F)c4)CCN(C(=O)C(C)(C)C)CC3)CC2)c2nonc12
inactive: inhibition [2] 8% | inhibition [3] -1% | outcome [5] | outcome [6] | outcome [7] | outcome [8]
active: growth inhibition [1] 85% | growth inhibition [4] 91%

COc1ccc(NC(=O)[C@H](CC(C)C)Nc2ccnc(NCCc3ccc(F)cc3)n2)cc1
active: growth inhibition [4] 86%
inactive: growth inhibition [1] 22% | inhibition [2] -6% | inhibition [3] -2% | outcome [5] | outcome [6] | outcome [7] | outcome [8]

CCc1cc(NCc2ccncc2)nc(Nc2ccc(F)cc2)n1
inactive: growth inhibition [1] 17% | inhibition [2] 8% | inhibition [3] 0% | outcome [5] | outcome [6] | outcome [7] | outcome [8]
active: growth inhibition [4] 92%

COc1cc(Nc2ccnc3cc(-c4ccncc4)ccc23)cc(OC)c1OC
inactive: growth inhibition [1] 39% | inhibition [2] 9% | inhibition [3] 0% | outcome [5] | outcome [6] | outcome [7] | outcome [8]
active: growth inhibition [4] 89%

COc1cccc2c(C)cc(NCc3ccc(Cl)cc3)nc12
inactive: growth inhibition [1] 5% | inhibition [2] 7% | inhibition [3] 5% | outcome [5] | outcome [6] | outcome [7] | outcome [8]
active: growth inhibition [4] 97%

O=C(Nc1ccc(-c2cccc(-c3nc4ccccc4[nH]3)c2)cc1)Nc1ccc(F)c(F)c1F
inactive: inhibition [3] 5% | outcome [5] | outcome [6] | outcome [7] | outcome [8]
active: growth inhibition [1] 96% | inhibition [2] 74% | growth inhibition [4] 100%

CC(Cc1ccc(CNC(=O)c2ccc(CC(C)NCCc3cccc(Cl)c3)cc2)cc1)NCCc1cccc(Cl)c1 (stereo not given)
active: growth inhibition [1] 66% | inhibition [2] 99% | growth inhibition [4] 99%
inactive: inhibition [3] -2% | outcome [5] | outcome [6] | outcome [7] | outcome [8]

Cc1[nH]c(C)c(-c2ccc(Oc3cccc(Cl)c3)cc2)c(=O)c1Br
active: growth inhibition [1] 97% | growth inhibition [4] 98%
inactive: inhibition [2] 46% | inhibition [3] 3% | outcome [5] | outcome [6] | outcome [7] | outcome [8]

COc1c(C2CCN(CCCCNC(=O)c3ccc(-c4ccc(C#N)cc4)c(O)c3)CC2)ccc2c1CCCC2
inactive: inhibition [2] 35% | inhibition [3] -2% | outcome [5] | outcome [6] | outcome [7] | outcome [8]
active: growth inhibition [1] 78% | growth inhibition [4] 100%

COc1ccc(CN2CCC(CN3CC4(OC3=O)c3ccccc3-c3ccccc34)C2)c(O)c1 (stereo not given)
active: growth inhibition [1] 79% | growth inhibition [4] 101%
inactive: inhibition [2] 22% | inhibition [3] -7% | outcome [5] | outcome [6] | outcome [7] | outcome [8]

Cc1cc(NC(=O)c2sc3ccccc3c2O)no1
active: growth inhibition [4] 96%
inactive: growth inhibition [1] 25% | inhibition [2] 6% | inhibition [3] 1% | outcome [5] | outcome [6] | outcome [7] | outcome [8]

COc1cc2nccc(Nc3ccc4c(cnn4Cc4cccc(F)c4)c3)c2cc1OC
inactive: inhibition [2] 29% | inhibition [3] -6% | outcome [5] | outcome [6] | outcome [7] | outcome [8]
active: growth inhibition [1] 99% | growth inhibition [4] 101%

COc1cc(NC(=O)Nc2ccc(Br)cc2C(=O)Nc2ccc(Br)cc2)cc(OC)c1OC
active: growth inhibition [1] 98% | growth inhibition [4] 99%
inactive: inhibition [2] -4% | inhibition [3] 7% | outcome [5] | outcome [6] | outcome [7] | outcome [8]

CCCC(=O)NC(c1cccs1)c1cc(Cl)c2cccnc2c1O (stereo not given)
active: growth inhibition [1] 61% | inhibition [2] 51% | growth inhibition [4] 87%
inactive: inhibition [3] -4% | outcome [5] | outcome [6] | outcome [7] | outcome [8]

CC(=O)Nc1ccc(C(=O)Nc2cccc(-c3ccc(-c4nc5ccc(C(F)(F)F)cc5[nH]4)cc3)c2)cn1
inactive: inhibition [2] 46% | inhibition [3] -3% | outcome [5] | outcome [6] | outcome [7] | outcome [8]
active: growth inhibition [1] 100% | growth inhibition [4] 101%

CC(C)C[C@@H](/C=N/N1CC(=O)NC1=O)NC(=O)[C@H](CC(C)C)NC(=O)c1ccc(OCCN2CCOCC2)cc1
inactive: inhibition [2] 11% | inhibition [3] 1% | outcome [5] | outcome [6] | outcome [7] | outcome [8]
active: growth inhibition [1] 79% | growth inhibition [4] 94%

COc1ccc(C=NNc2nc3ccccc3[nH]2)cc1O
active: growth inhibition [4] 95%
inactive: growth inhibition [1] 13% | inhibition [2] 15% | inhibition [3] 0% | outcome [5] | outcome [6] | outcome [7] | outcome [8]

COc1cc2nc(N3CCC(CNC(=O)c4ccc(-c5ccc(C#N)cc5)cc4)CC3)nc(N)c2cc1OC
inactive: inhibition [2] 21% | inhibition [3] -4% | outcome [5] | outcome [6] | outcome [7] | outcome [8]
active: growth inhibition [1] 99% | growth inhibition [4] 100%

COc1cccc2[nH]c(NCCCNCc3cc(Br)cc(Br)c3)nc12
active: growth inhibition [4] 88%
inactive: growth inhibition [1] 2% | inhibition [2] 5% | inhibition [3] -8% | outcome [5] | outcome [6] | outcome [7] | outcome [8]

CC(C)(C)c1ccc(CN2CCC(CNC(=O)c3cc(-c4cccc(C(F)(F)F)c4)cs3)C2)cc1 (stereo not given)
inactive: inhibition [3] 1% | outcome [5] | outcome [6] | outcome [7] | outcome [8]
active: growth inhibition [1] 84% | inhibition [2] 80% | growth inhibition [4] 100%

COc1ccc2nc(N3CCNCC3)nc(NCCCc3ccccc3)c2c1
active: growth inhibition [4] 100%
inactive: growth inhibition [1] 43% | inhibition [2] 31% | inhibition [3] -3% | outcome [5] | outcome [6] | outcome [7] | outcome [8]

COCCNCc1ncsc1-c1ccc2c(Nc3ccc(Oc4ccccc4)cc3)ccnc2c1
active: growth inhibition [1] 93% | growth inhibition [4] 91%
inactive: inhibition [2] 34% | inhibition [3] -7% | outcome [5] | outcome [6] | outcome [7] | outcome [8]

COc1cc2nc(N3CCC(CNC(=O)c4cc5ccccc5s4)CC3)nc(N)c2cc1OC
active: growth inhibition [1] 101% | growth inhibition [4] 101%
inactive: inhibition [2] 8% | inhibition [3] 2% | outcome [5] | outcome [6] | outcome [7] | outcome [8]

O=C(Nc1ccc(Cl)cc1)c1cc(Cl)ccc1NC(=O)C1CCc2ccccc2O1 (stereo not given)
inactive: inhibition [2] 1% | inhibition [3] -1% | outcome [5] | outcome [6] | outcome [7] | outcome [8]
active: growth inhibition [1] 63% | growth inhibition [4] 98%

CCC(C)NCC(O)(c1ccc(Cl)cc1)c1ccc(Cl)cc1 (stereo not given)
active: growth inhibition [1] 76% | growth inhibition [4] 95%
inactive: inhibition [2] 5% | inhibition [3] 0% | outcome [5] | outcome [6] | outcome [7] | outcome [8]
